Laboratory results published in PubChem BioAssay (Tox21).
Results filed as inconclusive are left out. Activity calls are given as the source filed them. Calls follow the shape of the dose curve; as a rule, active = well fitted curve in the direction sought with a large enough effect in the repeat runs; inconclusive = weak or mixed curves; inactive = no such curve, though single readings can be large; an effect the other way counts as inactive or inconclusive.

Key:
[1] = qHTS RealTime-Glo MT Cell Viability Assay in HepG2 cells - 40 hour (AID 1224870); also: nearly all actives have a fitted effect of over 50% in size
Summary of the method: (§1)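 Real-time viability: cells seeded at 600 per well together with NanoLuc and cell-permeant prosubstrate, compounds added after 5 h incubation. Luminescence tracked at 0, 8, 16, 24, 32 and 40 h of exposure.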

[2] = A CellTox Green Cytotoxicity Assay to monitor cytotoxicity in HEK293 cells - 40 hour (AID 1224871); also: nearly all actives have a fitted effect of over 45% in size
Summary of the method: (§2)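 Dead-cell fluorescence measured kinetically: asymmetric cyanine dye, HEK293, 600 cells/well, 5 h settle, 23 nL cpd/DMSO, 37 C, reads 0–40 h every 8 h.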

[3] = qHTS RealTime-Glo MT Cell Viability Assay in HEK293 cells - 16 hour (AID 1224872); also: top concentration of the series differs between compounds; nearly all actives have a fitted effect of over 50% in size
Summary of the method: (§3)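 Cells + reagent dispensed (600 cells/well, HEK293) → 5 h at 37 C/5% CO2 → 23 nL compound in DMSO pinned → 40 h at 37 C → luminescence read at 0, 8, 16, 24, 32, 40 h.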

[4] = qHTS RealTime-Glo MT Cell Viability Assay in HepG2 cells - 8 hour (AID 1224873); also: nearly all actives have a fitted effect of over 55% in size
Summary of the method: as §1

[5] = qHTS RealTime-Glo MT Cell Viability Assay in HEK293 cells - 40 hour (AID 1224874); details: RealTime-Glo luminescence; max response: stronger effect = lower value; also: nearly all actives have a fitted effect of over 50% in size
Summary of the method: (§4)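 600 HEK293 cells per well, dispensed already mixed with RealTime-Glo MT reagents. Compound dosing came 5 h later. The same wells were read for luminescence at 0, 8, 16, 24, 32 and 40 h of exposure at 37 C.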

[6] = A CellTox Green Cytotoxicity Assay to monitor cytotoxicity in HEK293 cells - 24 hour (AID 1224875); also: series mostly up to about 77 µM; nearly all actives have a fitted effect of over 45% in size
Summary of the method: as §2

[7] = A CellTox Green Cytotoxicity Assay to monitor cytotoxicity in HepG2 cells - 16 hour (AID 1224876); also: nearly all actives have a fitted effect of over 45% in size
Summary of the method: (§5)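 First, HepG2 cells (600/well) mixed with reagent were plated; second, after 5 h at 37 C they received compounds via pintool; third, fluorescence was measured at 0 h through 40 h at 8 h intervals.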

[8] = qHTS RealTime-Glo MT Cell Viability Assay in HepG2 cells - 32 hour (AID 1224877); also: nearly all actives have a fitted effect of over 55% in size
Summary of the method: (§6)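 Real-time, nonlytic viability: 600 HepG2 cells/well mixed with NanoLuc enzyme plus prosubstrate; 5 h settle, compound (DMSO) added by pintool; luminescence monitored over 40 h at 37 C.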

[9] = A CellTox Green Cytotoxicity Assay to monitor cytotoxicity in HepG2 cells - 40 hour (AID 1224879); also: nearly all actives have a fitted effect of over 40% in size
Summary of the method: as §5

[10] = qHTS RealTime-Glo MT Cell Viability Assay in HEK293 cells - 0 hour (AID 1224880); also: top concentration of the series differs between compounds; nearly all actives have a fitted effect of over 45% in size
Summary of the method: as §4

[11] = A CellTox Green Cytotoxicity Assay to monitor cytotoxicity in HEK293 cells - 32 hour (AID 1224881); also: nearly all actives have a fitted effect of over 40% in size
Summary of the method: as §2

[12] = A CellTox Green Cytotoxicity Assay to monitor cytotoxicity in HepG2 cells - 0 hour (AID 1224882); also: nearly all actives have a fitted effect of over 35% in size
Summary of the method: as §5

[13] = A CellTox Green Cytotoxicity Assay to monitor cytotoxicity in HepG2 cells - 32 hour (AID 1224883); also: nearly all actives have a fitted effect of over 50% in size
Summary of the method: as §5

[14] = A CellTox Green Cytotoxicity Assay to monitor cytotoxicity in HEK293 cells - 8 hour (AID 1224884); also: nearly all actives have a fitted effect of over 35% in size
Summary of the method: as §2

[15] = qHTS RealTime-Glo MT Cell Viability Assay in HepG2 cells - 16 hour (AID 1224885); also: nearly all actives have a fitted effect of over 50% in size
Summary of the method: as §6

[16] = qHTS RealTime-Glo MT Cell Viability Assay in HEK293 cells - 24 hour (AID 1224886)
Summary of the method: as §3

[17] = qHTS RealTime-Glo MT Cell Viability Assay in HEK293 cells - 8 hour (AID 1224887)
Summary of the method: as §4

[18] = A CellTox Green Cytotoxicity Assay to monitor cytotoxicity in HEK293 cells - 16 hour (AID 1224888); also: nearly all actives have a fitted effect of over 35% in size
Summary of the method: as §2

[19] = qHTS RealTime-Glo MT Cell Viability Assay in HepG2 cells - 0 hour (AID 1224889); also: nearly all actives have a fitted effect of over 50% in size
Summary of the method: as §6

[20] = A CellTox Green Cytotoxicity Assay to monitor cytotoxicity in HepG2 cells - 24 hour (AID 1224878); also: nearly all actives have a fitted effect of over 45% in size
Summary of the method: as §5
% is scaled to controls: 0 for no effect and ±100 for the full control effect.

NS(=O)(=O)c1ccccc1Cl
inactive: Potency [1] | Potency [2] | Potency [3] | Potency [4] | max response [5] -11.8% | Potency [6] | Potency [7] | Potency [8] | Potency [9] | Potency [10] | Potency [11] | Potency [12] | Potency [13] | Potency [14] | Potency [15] | Potency [16] | Potency [17] | Potency [18] | Potency [19]

NS(=O)(=O)c1cc(C(=O)O)cc(N2CCCC2)c1Oc1ccccc1
inactive: Potency [1] | Potency [2] | Potency [3] | Potency [4] | max response [5] -15.6% | Potency [6] | Potency [7] | Potency [8] | Potency [20] | Potency [9] | Potency [10] | Potency [12] | Potency [13] | Potency [14] | Potency [16] | Potency [17] | Potency [18] | Potency [19]

C=C(C)C(=O)OCCCCCCCC(C)C
inactive: Potency [1] | Potency [2] | Potency [3] | Potency [4] | max response [5] -8.22% | Potency [6] | Potency [7] | Potency [8] | Potency [20] | Potency [9] | Potency [10] | Potency [11] | Potency [12] | Potency [13] | Potency [14] | Potency [16] | Potency [17] | Potency [18] | Potency [19]

CO/N=C(/C(=O)N[C@@H]1C(=O)N2C(C(=O)OCOC(=O)C(C)(C)C)=C(C)CS[C@H]12)c1csc(N)n1
inactive: Potency [1] | Potency [2] | Potency [3] | Potency [4] | max response [5] 3.21% | Potency [6] | Potency [7] | Potency [8] | Potency [9] | Potency [10] | Potency [11] | Potency [12] | Potency [13] | Potency [14] | Potency [15] | Potency [17] | Potency [18] | Potency [19]

N[C@H](C(=O)O)c1ccc(O)cc1
inactive: activity change, negative = cytotoxic [1] 1.99% [at 15.8 µM] | Potency [2] | activity change, negative = cytotoxicity [3] 4.17% [at 15.8 µM] | viability change, negative = cytotoxic [4] 0.244% [at 15.8 µM] | max response [5] 2.28% | activity change [6] 0.19% [at 15.8 µM, stronger effect = higher value] | cytotoxicity increase [7] -12.1% [at 15.8 µM] | activity change, negative = cytotoxic [8] 3.27% [at 15.8 µM] | cytotoxicity [20] -8.13% [at 15.8 µM] | cytotoxicity increase [9] -4.58% [at 15.8 µM] | activity change, negative = cytotoxicity [10] -0.65% [at 15.8 µM] | Potency [11] | cytotoxicity [12] -7.08% [at 15.8 µM] | cytotoxicity increase [13] -6.23% [at 15.8 µM] | cytotoxicity increase [14] 0.0185% [at 15.8 µM] | activity change, negative = cytotoxicity [16] 1.77% [at 15.8 µM] | activity change, negative = cytotoxicity [17] 4.01% [at 15.8 µM] | activity change [18] 0.584% [at 15.8 µM, stronger effect = higher value] | activity change, negative = cytotoxicity [19] 1.28% [at 15.8 µM]

Cc1cccn2c(=O)c(-c3nnn[nH]3)cnc12
inactive: activity change, negative = cytotoxic [1] 2.03% [at 15.8 µM] | Potency [2] | activity change, negative = cytotoxicity [3] 2% [at 15.8 µM] | viability change, negative = cytotoxic [4] -11% [at 15.8 µM] | max response [5] 1.37% | activity change [6] 11.9% [at 15.8 µM, stronger effect = higher value] | cytotoxicity increase [7] 6.14% [at 15.8 µM] | activity change, negative = cytotoxic [8] 3.38% [at 15.8 µM] | cytotoxicity [20] 3.1% [at 15.8 µM] | cytotoxicity increase [9] 1.54% [at 15.8 µM] | activity change, negative = cytotoxicity [10] 7.45% [at 15.8 µM] | cytotoxicity [12] 0.312% [at 15.8 µM] | cytotoxicity increase [13] 2.82% [at 15.8 µM] | cytotoxicity increase [14] 9.95% [at 15.8 µM] | activity change, negative = cytotoxic [15] -6.35% [at 15.8 µM] | activity change, negative = cytotoxicity [16] 2.84% [at 15.8 µM] | activity change, negative = cytotoxicity [17] -0.563% [at 15.8 µM] | activity change [18] 17.3% [at 15.8 µM, stronger effect = higher value] | activity change, negative = cytotoxicity [19] -3.79% [at 15.8 µM]
